In general, AC50 refers to the midpoint of the concentration-response curve, whichever way the signal moves.

The source made the active and inactive calls. The calls were made as follows: active = hit-call score of the fitted dose curve at least 0.9, where 1 is the maximum; inactive = score below 0.9.

The nature of experiment [1]: ATG_CRE_CIS: Attagene CIS-FACTORIAL HepG2 Assay for human cAMP Responsive Element (CRE) binding protein 3 (AID 2282926). Conditions: HepG2 CRE cis-reporter, Attagene multiplexed mRNA; actives raise or lower the signal. The procedure, abridged: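 Readout: fluorescently labelled reporter transcripts resolved by capillary electrophoresis after RT-PCR, taken 24 h post-dosing in transfected HepG2. Endogenous transcription factor activity drives each cis-element reporter; gain or loss of signal fitted relative to DMSO control.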

For experiment [2], the target named is CCAAT/enhancer-binding protein beta (Homo sapiens) (UniProt P17676). Kind of experiment: ATG_C_EBP_CIS: Attagene CIS-FACTORIAL HepG2 Assay for human CCAAT/Enhancer Binding Protein (C/EBP) beta (AID 2282927). To be noted: HepG2 Attagene cis-factorial transcription factor reporter; actives raise or lower the signal. The method in brief:
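RT-PCR/capillary electrophoresis fluorescence of reporter mRNA, 24 h post-dose, in HepG2 cells carrying transfected cis-promoter reporter units. Bidirectional curve fitting against DMSO baseline captures gain or loss of signal.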

The nature of experiment [3]: ATG_CMV_CIS: Attagene CIS-FACTORIAL HepG2 Assay for human CMV (Internal Marker) (AID 2282928).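 Also: endpoint acts as a background internal control marker rather than a target.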 To be noted: HepG2 CMV promoter reporter, transcription factor profiling; actives raise or lower the signal. The procedure, abridged:
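Bidirectional fits against DMSO are applied to reporter mRNA, read by RT-PCR with capillary electrophoresis, from HepG2 cells exposed 24 h. The endpoint serves as an internal CMV background marker within the cis-factorial reporter panel.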

Experiment [4] is described as follows: ATG_DR4_LXR_CIS: Attagene CIS-FACTORIAL HepG2 Assay for human Liver X Receptor (LXR), DR4 submotif (AID 2282929). Conditions: HepG2 Attagene DR4 cis-reporter, mRNA transcription; actives raise or lower the signal. The procedure, abridged: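 HepG2, transient MRTU transfection, cis-element (DR4) promoter; 24 h compound exposure; total RNA → oligo(dT) RT → PCR → 6-FAM primer extension → HpaI cut → CE. Gain/loss vs DMSO, bidirectional fit.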

Experiment [5] has as its target Aryl hydrocarbon receptor (Homo sapiens) (UniProt P35869). Description: ATG_Ahr_CIS: Attagene CIS-FACTORIAL HepG2 Assay for human Aryl Hydrocarbon Receptor (Ahr) (AID 2282930). To be noted: HepG2 AhR cis-factorial reporter transcription; actives raise or lower the signal. The procedure, abridged: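 HepG2 cells transiently transfected with cis-element-driven multiplexed reporter transcription units; endogenous transcription factor activity measured as reporter mRNA 24 h after dosing. RT-PCR, 6-FAM labelling, HpaI digestion, capillary electrophoresis; bidirectional fitting versus DMSO baseline.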

Experiment [6] is described as follows: ATG_AP_1_CIS: Attagene CIS-FACTORIAL HepG2 Assay for human Activator Protein 1 (AP-1) (AID 2282931). To be noted: HepG2 Attagene cis-factorial AP-1 reporter mRNA; actives raise or lower the signal. The procedure, abridged:
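Transient MRTU transfection of HepG2 → 24 h chemical treatment → RNA isolation, RT-PCR, 6-FAM labelling, HpaI digest → capillary electrophoresis. Fit: bidirectional, DMSO negative control.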

A short description of experiment [7]: ATG_AP_2_CIS: Attagene CIS-FACTORIAL HepG2 Assay for human Activator Protein 2 (AP-2) (AID 2282932). Conditions: HepG2 AP-2 cis-reporter, Attagene transcription factor profiling; actives raise or lower the signal. The procedure, abridged:
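Cells (HepG2) transfected with promoter-driven reporter constructs, treated 24 h. Total RNA reverse-transcribed, reporter cDNA PCR-amplified, FAM-labelled by primer extension, digested, resolved by capillary electrophoresis. Activity fitted both directions versus DMSO.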

The nature of experiment [8]: ATG_BRE_CIS: Attagene CIS-FACTORIAL HepG2 Assay for human Bone Morphogenetic Protein (BMP) Response Element (BRE) (AID 2282933). Conditions: HepG2 BMP response element reporter, Attagene transcription factor profiling; actives raise or lower the signal. The procedure, abridged: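 Fluorescence-labelled reporter cDNA fragments, separated by capillary electrophoresis, gave the signal for this component of a 52-readout multiplex. HepG2 cells were transfected, exposed to chemicals for 24 h, and compared with DMSO using bidirectional fitting.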

Experiment [9] deals with Retinoic acid receptor alpha (Homo sapiens) (UniProt P10276). Description: ATG_DR5_RAR_CIS: Attagene CIS-FACTORIAL HepG2 Assay for human Retinoic Acid Receptor Alpha (RARE), DR5 submotif (AID 2282934). To be noted: HepG2 Attagene cis-factorial RARE DR5 reporter, mRNA; actives raise or lower the signal. The procedure, abridged: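 HepG2 cells transiently transfected with multiplexed reporter units under cis (DR5 RARE) promoters, so endogenous transcription factor activity is measured. After 24 h compound exposure, reporter mRNA is quantified by RT-PCR with fluorescent labelling and capillary electrophoresis; bidirectional fitting versus DMSO.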

The target of experiment [10] is Transcription factor E2F1 (Homo sapiens) (UniProt Q01094). Kind of experiment: ATG_E2F_CIS: Attagene CIS-FACTORIAL HepG2 Assay for human E2F Transcription Factor 1 (AID 2282935). Conditions: HepG2 Attagene cis-reporter, E2F reporter RNA transcripts; actives raise or lower the signal. The method in brief:
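First, HepG2 cells were transfected with reporter transcription units. Next, they were dosed for 24 h. Then RNA was isolated, converted to cDNA, PCR-amplified, FAM-labeled, HpaI-digested and analyzed by capillary electrophoresis.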

Experiment [11] is described as follows: ATG_E_Box_CIS: Attagene CIS-FACTORIAL HepG2 Assay for human Enhancer Box (E-box) (AID 2282936). Conditions: HepG2 E-box cis-reporter transcription, actives raise or lower the signal. The method in brief: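 Endogenous transcription factor activity was sensed in human HepG2 liver cells through transfected cis-promoter reporter units. After 24 h of dosing, total RNA was reverse-transcribed and reporter cDNA resolved by capillary electrophoresis.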

Experiment [12] can be described thus: ATG_M_61_CIS: Attagene CIS-FACTORIAL HepG2 Assay for M61 Transcription Factor (Internal Marker) (AID 2282937). Conditions: HepG2 Attagene CIS-FACTORIAL M61 internal marker reporter; actives raise or lower the signal. The method in brief: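 Human liver HepG2, transient MRTU transfection (cis promoter elements), 24 h compound. Total RNA → oligo(dT) RT → PCR → FAM label → HpaI → CE. Internal background marker; bidirectional fitting, DMSO = baseline.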

A short description of experiment [13]: ATG_EGR_CIS: Attagene CIS-FACTORIAL HepG2 Assay for human Early Growth Response 1 (EGR1) (AID 2282938). To be noted: HepG2 Attagene CIS-FACTORIAL EGR reporter mRNA; actives raise or lower the signal. The procedure, abridged:
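Transient transfection of human HepG2 with multiple cis-regulated reporter units, chemical exposure 24 h, total RNA isolated. Reverse transcription, PCR, fluorescent labelling and capillary electrophoresis quantify reporter transcripts; activity fitted bidirectionally against DMSO.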

The nature of experiment [14]: ATG_M_19_CIS: Attagene CIS-FACTORIAL HepG2 Assay for M19 Transcription Factor (Internal Marker) (AID 2282939). Conditions: HepG2 Attagene CIS-FACTORIAL M19 internal marker reporter; actives raise or lower the signal. The method in brief: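 HepG2, MRTU transient transfection, 24 h dosing. Total RNA → RT-PCR → 6-FAM primer extension → HpaI digest → CE fluorescence. Bidirectional curve fit, DMSO negative control.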

A short description of experiment [15]: ATG_Ets_CIS: Attagene CIS-FACTORIAL HepG2 Assay for human Erythroblast Transformation Specific (ETS) (AID 2282941). Conditions: HepG2 ETS cis-reporter transcription, actives raise or lower the signal. The procedure, abridged: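 Endogenous transcription factor activity read as reporter mRNA via RT-PCR and capillary electrophoresis, with gain or loss fitted bidirectionally against DMSO. Human HepG2 liver cells, transiently transfected CIS reporter constructs, 24 h exposure.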

Experiment [16] addresses Hepatocyte nuclear factor 3-beta (Homo sapiens) (UniProt Q9Y261). Description: ATG_FoxA2_CIS: Attagene CIS-FACTORIAL HepG2 Assay for human Forkhead box A2 (FOXA2) (AID 2282942). To be noted: HepG2 cis-reporter transcription factor activity, 24 h; actives raise or lower the signal. The method in brief:
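Transient MRTU transfection of HepG2 liver cells; 24 h treatment; total RNA → oligo(dT) RT → PCR → FAM primer extension → HpaI cut → CE. Bidirectional fit vs DMSO.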

A short description of experiment [17]: ATG_FoxO_CIS: Attagene CIS-FACTORIAL HepG2 Assay for human Forkhead box O (FoxO) (AID 2282943). To be noted: HepG2 Attagene cis-reporter, FoxO element, mRNA; actives raise or lower the signal. The procedure, abridged: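 HepG2 cells transiently transfected with cis-promoter-driven multiple reporter transcription units; 24 h after chemical dosing, reporter mRNA quantified by RT-PCR, fluorescent primer extension, HpaI digestion and capillary electrophoresis. Bidirectional fitting versus DMSO baseline.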

Experiment [18] can be described thus: ATG_GATA_CIS: Attagene CIS-FACTORIAL HepG2 Assay for human GATA Binding Protein (AID 2282944). Conditions: HepG2 GATA cis-element reporter, Attagene multiplex mRNA; actives raise or lower the signal. The method in brief:
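Cells: HepG2, transiently transfected with cis-regulated reporter transcription units. Exposure: 24 h. Detection: RT-PCR plus capillary electrophoresis of FAM-labeled fragments. Analysis: bidirectional, DMSO as baseline.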

Experiment [19] in a line: ATG_GLI_CIS: Attagene CIS-FACTORIAL HepG2 Assay for human Zinc Finger Protein GLI1 (AID 2282945). To be noted: HepG2, Attagene cis-factorial reporter mRNA, GLI element; actives raise or lower the signal. The method in brief:
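HepG2 cells transiently transfected with cis-promoter multiplexed reporter units report endogenous transcription factor activity. After 24 h chemical exposure, reporter mRNA was quantified by RT-PCR, 6-FAM labelling, HpaI digestion and capillary electrophoresis, with bidirectional fitting against DMSO.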

The target in experiment [20] is Bile acid receptor (Homo sapiens) (UniProt Q96RI1). Description: ATG_IR1_CIS: Attagene CIS-FACTORIAL HepG2 Assay for human Nuclear Receptor Subfamily 1 Group H Member 4 (NR1H4), IR1 submotif (AID 2282946). Conditions: IR1 reporter transcription, actives raise or lower the signal. The procedure, abridged: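 Readout: reporter transcript levels by RT-PCR with fluorescent capillary electrophoresis, from HepG2 cells transiently transfected with multiplexed cis-regulated reporters and dosed 24 h. Gain- or loss-of-signal fitted versus DMSO negative control.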
Chain of Bile acid receptor (Homo sapiens) (Q96RI1 whole entry, looked up): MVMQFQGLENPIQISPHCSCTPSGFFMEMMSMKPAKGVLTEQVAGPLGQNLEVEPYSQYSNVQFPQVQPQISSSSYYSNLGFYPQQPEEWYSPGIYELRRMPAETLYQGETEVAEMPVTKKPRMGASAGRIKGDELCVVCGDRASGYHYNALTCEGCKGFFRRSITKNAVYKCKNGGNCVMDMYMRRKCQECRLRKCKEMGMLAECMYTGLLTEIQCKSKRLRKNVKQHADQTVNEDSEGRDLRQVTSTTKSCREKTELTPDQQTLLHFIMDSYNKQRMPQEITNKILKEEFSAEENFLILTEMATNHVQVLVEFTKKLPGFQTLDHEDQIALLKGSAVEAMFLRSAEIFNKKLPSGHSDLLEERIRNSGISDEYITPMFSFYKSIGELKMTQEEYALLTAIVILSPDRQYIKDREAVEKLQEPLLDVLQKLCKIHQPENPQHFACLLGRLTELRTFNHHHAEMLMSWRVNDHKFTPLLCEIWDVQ

Chain of Retinoic acid receptor alpha (Homo sapiens) (P10276 whole entry, looked up): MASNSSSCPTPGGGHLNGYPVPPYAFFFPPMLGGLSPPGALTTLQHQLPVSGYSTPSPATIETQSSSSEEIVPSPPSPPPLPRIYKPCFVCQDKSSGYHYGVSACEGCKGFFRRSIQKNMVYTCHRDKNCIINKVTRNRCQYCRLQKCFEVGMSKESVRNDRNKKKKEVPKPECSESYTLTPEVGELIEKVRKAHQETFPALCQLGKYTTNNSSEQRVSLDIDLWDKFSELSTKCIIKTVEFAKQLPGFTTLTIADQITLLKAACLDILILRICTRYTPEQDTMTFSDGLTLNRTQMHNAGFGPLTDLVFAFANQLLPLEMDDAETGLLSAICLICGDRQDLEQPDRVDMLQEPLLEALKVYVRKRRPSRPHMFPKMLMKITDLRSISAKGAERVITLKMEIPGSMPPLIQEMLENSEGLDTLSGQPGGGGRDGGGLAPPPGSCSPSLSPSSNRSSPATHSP
Chain of CCAAT/enhancer-binding protein beta (Homo sapiens) (P17676 whole entry, looked up): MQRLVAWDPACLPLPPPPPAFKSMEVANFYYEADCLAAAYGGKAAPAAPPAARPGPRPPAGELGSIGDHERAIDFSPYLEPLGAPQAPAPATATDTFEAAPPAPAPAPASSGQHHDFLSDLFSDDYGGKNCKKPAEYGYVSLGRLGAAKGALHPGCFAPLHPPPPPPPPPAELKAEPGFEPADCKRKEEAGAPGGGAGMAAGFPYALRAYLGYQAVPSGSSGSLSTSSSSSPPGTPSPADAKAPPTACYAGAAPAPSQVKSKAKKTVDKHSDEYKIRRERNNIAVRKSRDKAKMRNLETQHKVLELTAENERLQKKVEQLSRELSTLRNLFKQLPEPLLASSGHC
Chain of Transcription factor E2F1 (Homo sapiens) (Q01094 whole entry, looked up): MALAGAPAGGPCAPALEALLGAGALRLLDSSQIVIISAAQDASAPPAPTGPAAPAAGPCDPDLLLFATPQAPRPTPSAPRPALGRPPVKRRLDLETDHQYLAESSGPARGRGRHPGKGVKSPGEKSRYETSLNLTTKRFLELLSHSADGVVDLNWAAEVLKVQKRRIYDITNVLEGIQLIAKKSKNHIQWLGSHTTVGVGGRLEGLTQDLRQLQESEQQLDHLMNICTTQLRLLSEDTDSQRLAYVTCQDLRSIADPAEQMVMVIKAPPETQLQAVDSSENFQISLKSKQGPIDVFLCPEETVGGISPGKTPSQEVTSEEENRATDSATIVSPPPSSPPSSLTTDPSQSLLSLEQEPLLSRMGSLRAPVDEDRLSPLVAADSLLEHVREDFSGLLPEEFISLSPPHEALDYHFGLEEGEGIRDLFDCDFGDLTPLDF
Chain of Hepatocyte nuclear factor 3-beta (Homo sapiens) (Q9Y261 whole entry, looked up): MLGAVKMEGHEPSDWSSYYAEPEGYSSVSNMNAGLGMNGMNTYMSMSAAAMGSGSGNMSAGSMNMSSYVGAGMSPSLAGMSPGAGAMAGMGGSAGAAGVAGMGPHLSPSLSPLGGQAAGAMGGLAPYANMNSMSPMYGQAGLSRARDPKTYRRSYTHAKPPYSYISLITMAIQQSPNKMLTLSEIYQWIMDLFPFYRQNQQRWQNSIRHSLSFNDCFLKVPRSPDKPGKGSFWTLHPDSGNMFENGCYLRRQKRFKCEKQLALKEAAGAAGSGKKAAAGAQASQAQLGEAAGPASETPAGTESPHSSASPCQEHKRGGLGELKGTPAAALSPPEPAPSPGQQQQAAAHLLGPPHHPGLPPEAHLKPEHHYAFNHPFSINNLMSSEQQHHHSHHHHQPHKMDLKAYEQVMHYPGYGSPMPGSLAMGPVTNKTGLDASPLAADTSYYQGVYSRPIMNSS
Chain of Aryl hydrocarbon receptor (Homo sapiens) (P35869 whole entry, looked up): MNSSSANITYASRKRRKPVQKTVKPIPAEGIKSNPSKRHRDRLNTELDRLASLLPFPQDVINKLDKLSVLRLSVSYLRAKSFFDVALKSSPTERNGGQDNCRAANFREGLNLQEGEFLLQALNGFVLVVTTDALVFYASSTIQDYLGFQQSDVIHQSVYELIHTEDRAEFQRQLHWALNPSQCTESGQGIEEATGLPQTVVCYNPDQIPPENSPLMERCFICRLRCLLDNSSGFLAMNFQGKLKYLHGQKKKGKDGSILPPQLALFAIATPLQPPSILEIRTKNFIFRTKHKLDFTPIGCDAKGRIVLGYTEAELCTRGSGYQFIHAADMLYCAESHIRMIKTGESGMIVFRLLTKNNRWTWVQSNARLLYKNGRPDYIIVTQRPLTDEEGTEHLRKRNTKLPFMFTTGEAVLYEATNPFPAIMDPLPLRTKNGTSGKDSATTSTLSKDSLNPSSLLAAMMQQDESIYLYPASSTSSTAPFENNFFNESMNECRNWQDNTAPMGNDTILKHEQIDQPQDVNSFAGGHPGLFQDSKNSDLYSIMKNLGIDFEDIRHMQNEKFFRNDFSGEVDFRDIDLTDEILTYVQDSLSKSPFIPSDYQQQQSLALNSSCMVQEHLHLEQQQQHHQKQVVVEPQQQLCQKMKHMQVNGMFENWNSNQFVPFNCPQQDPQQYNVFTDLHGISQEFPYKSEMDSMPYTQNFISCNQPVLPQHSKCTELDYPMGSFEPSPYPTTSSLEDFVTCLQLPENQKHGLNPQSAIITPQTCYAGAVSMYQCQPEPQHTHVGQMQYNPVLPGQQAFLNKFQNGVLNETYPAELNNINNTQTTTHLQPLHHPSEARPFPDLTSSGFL

As to `CS(=O)(=O)c1ccc(Cl)cc1`, the compound was classed as inactive in experiment [1], in experiment [2], in experiment [3], in [4], in experiment [5] and in experiment [6]. Also, the outcome in experiment [7], in [8], in experiment [9], in [10], in experiment [11] and in experiment [12] was inactive. The result in [13], in [14], in experiment [15], in experiment [16], in [17] and in experiment [18] was inactive. In experiment [19], the compound was classed as inactive.
`CCCCCCCC(=O)OCCCCCC`: the call in experiment [1], in [2], in experiment [3], in experiment [4], in [5] and in experiment [6] was inactive. In addition, the compound was classed as inactive in [7], in experiment [8], in experiment [9], in experiment [10], in [11] and in experiment [12]. Moreover, the compound was classed as inactive in experiment [13], in experiment [14], in [15], in [16], in experiment [17] and in [18]. For the same compound, the compound was called inactive in experiment [19] and in experiment [20].
`CC(=O)Nc1ccc(C(=O)CCl)cc1`: the AC50 in [1] is 7.97 µM (active); in [4], 12.9 µM (active); in [6], 56.5 µM (active); in experiment [7], 7.19 µM (active); in experiment [11] it was 20.6 µM (active); in [20] it was 33.4 µM (active). The result in [2], in experiment [3], in experiment [5], in experiment [8], in experiment [9] and in experiment [10] was inactive. The outcome in experiment [12], in experiment [13], in experiment [14], in experiment [15], in experiment [16] and in experiment [17] was inactive. The compound was called inactive in [18].
`CC(CN=Cc1ccccc1O)N=Cc1ccccc1O` (configuration not stated): the compound was classed as inactive in [1], in experiment [2], in [4], in [7], in experiment [8] and in [9]. Also, the compound was classed as inactive in [10], in [11], in [12], in experiment [13], in experiment [14] and in experiment [15]. Also, the result in [16], in experiment [17], in experiment [18] and in [19] was inactive. Also, the figures for the concentration at half-maximal activity (AC50) in experiment [3], in [5] and in experiment [6] were 100 µM (active), 68.7 µM (active) and 100 µM (active), respectively.

(Values after PubChem BioAssay (EPA / NIEHS).)
